Test results reported in PubChem BioAssay.
For some of these results: Measured potencies and affinities stand elsewhere. Activity calls are given as the source filed them. Unless noted, the rule behind the calls is not given here.

Legend:
[1] = antimalarial activity against Dd2 strain (AID 2302;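 active = growth inhibition above 50% at the single 2 µM test dose, taken to imply half-maximal potency below 2 µM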;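 note: 0% = DMSO untreated growth and 100% = chloroquine plus artemisinin killed control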); settings: P. falciparum Dd2 in RBCs, LDH growth readout, 72 h; at 2 µM; active compounds read high
[2] = HepG2 cytotoxicity, primary screen, cytotoxicity control for P. falciparum antimalarial project, cell-based, ATP luminescence (AID 2303;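 active = inhibition above 50%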;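 note: 0% = DMSO wells and 100% = digitonin-killed cells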); settings: HepG2 viability, 24-48 h, at 10 µM, active compounds read high
[3] = target: L-lactate dehydrogenase (Plasmodium falciparum (isolate CDC / Honduras)) (UniProt Q27743); assay: PfLDH activity inhibition – cell lysate, 3D7 strain, counter-screen for P. falciparum growth inhibition project (AID 2304);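 note: 0% = vehicle and 100% = reference inhibitor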; settings: P. falciparum 3D7 crude extract, LDH APAD/NBT absorbance; at 2 µM; active compounds read high
[4] = inhibition of 3D7 malaria parasite growth – strain 3D7 (AID 2306);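 note: 0% = DMSO wells and 100% = chloroquine plus artemisinin control wells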; settings: P. falciparum 3D7 erythrocytic growth, LDH absorbance, 72 h; at 2 µM; active compounds read high
[5] = target: Calcium-dependent protein kinase 1 (Plasmodium falciparum (isolate 3D7)) (UniProt P62344); assay: PfCDPK1 kinase inhibitors, biochemical, TCAMS library (AID 1159585; cut-off not given, nearly all actives have IC50 up to about 0.98 µM;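 note: inhibitors leave more ATP so luminescence rises with inhibition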); settings: recombinant PfCDPK1, Kinase-Glo ATP depletion luminescence
[6] = target: Plasmodium falciparum protein kinase 6 (PK6, PF3D7_1337100) (UniProt Q8IDW1); assay: PfPK6 kinase inhibitors, biochemical, TCAMS library (AID 1159586); settings: recombinant PfPK6, Kinase-Glo ATP depletion luminescence
[7] = target: Protein kinase 7 (PK7), Plasmodium falciparum 3D7 (PF3D7_0213400) (UniProt Q7YTF7); assay: inhibition of Plasmodium PK7 catalytic activity – biochemical, TCAMS antimalarial set, Kinase-Glo luminescence (AID 1159587); settings: recombinant PfPK7, Kinase-Glo ATP depletion luminescence
[8] = target: Calcium-dependent protein kinase 4 (Plasmodium falciparum (isolate 3D7)) (UniProt Q8IBS5); assay: PfCDPK4 kinase inhibitors, biochemical, TCAMS library (AID 1159588; cut-off not given, nearly all actives have IC50 up to about 0.91 µM); settings: recombinant PfCDPK4, Kinase-Glo ATP depletion luminescence
Calcium-dependent protein kinase 4 (Plasmodium falciparum (isolate 3D7)), sequence (Q8IBS5 whole entry, looked up): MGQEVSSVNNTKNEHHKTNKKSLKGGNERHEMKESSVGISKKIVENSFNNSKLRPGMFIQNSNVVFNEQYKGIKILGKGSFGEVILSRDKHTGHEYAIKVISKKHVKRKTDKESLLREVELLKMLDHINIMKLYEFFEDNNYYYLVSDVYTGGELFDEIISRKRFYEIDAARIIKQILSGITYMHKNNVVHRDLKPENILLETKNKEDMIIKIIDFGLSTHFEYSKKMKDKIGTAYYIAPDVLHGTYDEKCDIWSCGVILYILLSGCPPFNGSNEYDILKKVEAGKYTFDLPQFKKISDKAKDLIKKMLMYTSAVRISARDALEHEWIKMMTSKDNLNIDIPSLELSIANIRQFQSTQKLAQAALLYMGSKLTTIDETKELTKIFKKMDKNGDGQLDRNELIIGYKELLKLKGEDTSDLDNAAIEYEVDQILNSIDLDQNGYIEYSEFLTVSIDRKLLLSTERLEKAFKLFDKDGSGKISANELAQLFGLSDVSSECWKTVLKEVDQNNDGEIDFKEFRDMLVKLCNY

Plasmodium falciparum protein kinase 6 (PK6, PF3D7_1337100), sequence (Q8IDW1 1-305): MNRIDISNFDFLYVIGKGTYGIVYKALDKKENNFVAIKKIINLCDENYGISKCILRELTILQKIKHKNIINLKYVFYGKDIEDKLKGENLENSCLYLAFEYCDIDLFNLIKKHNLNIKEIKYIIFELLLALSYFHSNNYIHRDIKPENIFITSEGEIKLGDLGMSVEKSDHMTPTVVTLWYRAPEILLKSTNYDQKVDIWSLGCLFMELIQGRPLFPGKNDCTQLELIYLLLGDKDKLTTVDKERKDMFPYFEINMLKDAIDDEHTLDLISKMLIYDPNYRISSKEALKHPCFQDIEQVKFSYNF
Calcium-dependent protein kinase 1 (Plasmodium falciparum (isolate 3D7)), sequence (P62344 whole entry, looked up): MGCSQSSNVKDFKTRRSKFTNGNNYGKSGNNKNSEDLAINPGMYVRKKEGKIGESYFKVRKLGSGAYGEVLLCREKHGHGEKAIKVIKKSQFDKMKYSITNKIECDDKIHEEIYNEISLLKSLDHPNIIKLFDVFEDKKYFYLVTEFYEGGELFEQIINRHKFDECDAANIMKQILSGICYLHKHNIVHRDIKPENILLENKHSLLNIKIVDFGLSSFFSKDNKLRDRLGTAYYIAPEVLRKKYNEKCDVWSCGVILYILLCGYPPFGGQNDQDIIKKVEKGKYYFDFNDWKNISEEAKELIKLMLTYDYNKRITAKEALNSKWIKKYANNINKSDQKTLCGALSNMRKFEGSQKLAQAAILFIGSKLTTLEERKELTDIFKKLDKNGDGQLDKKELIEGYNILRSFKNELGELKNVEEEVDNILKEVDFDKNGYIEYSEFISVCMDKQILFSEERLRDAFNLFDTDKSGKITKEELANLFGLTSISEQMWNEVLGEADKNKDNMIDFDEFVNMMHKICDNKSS
Protein kinase 7 (PK7), Plasmodium falciparum 3D7 (PF3D7_0213400), sequence (Q7YTF7 1-343): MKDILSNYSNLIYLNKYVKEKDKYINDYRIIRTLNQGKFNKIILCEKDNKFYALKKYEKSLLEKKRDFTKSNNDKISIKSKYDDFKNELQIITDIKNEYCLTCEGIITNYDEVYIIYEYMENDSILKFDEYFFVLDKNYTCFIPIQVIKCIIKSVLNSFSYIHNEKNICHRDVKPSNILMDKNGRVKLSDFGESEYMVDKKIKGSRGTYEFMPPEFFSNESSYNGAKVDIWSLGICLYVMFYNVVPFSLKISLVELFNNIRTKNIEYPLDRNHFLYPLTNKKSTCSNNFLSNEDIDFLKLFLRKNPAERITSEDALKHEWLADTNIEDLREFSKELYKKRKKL
L-lactate dehydrogenase (Plasmodium falciparum (isolate CDC / Honduras)), sequence (Q27743 whole entry, looked up): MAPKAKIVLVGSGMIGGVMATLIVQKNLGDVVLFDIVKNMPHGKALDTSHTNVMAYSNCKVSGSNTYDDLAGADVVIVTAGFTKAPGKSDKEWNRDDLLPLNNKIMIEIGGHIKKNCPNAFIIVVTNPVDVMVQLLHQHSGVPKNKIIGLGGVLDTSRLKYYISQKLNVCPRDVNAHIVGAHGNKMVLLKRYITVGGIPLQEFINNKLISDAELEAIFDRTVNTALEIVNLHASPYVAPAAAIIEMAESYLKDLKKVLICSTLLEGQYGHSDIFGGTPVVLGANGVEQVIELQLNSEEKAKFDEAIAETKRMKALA

Cc1nnc2sc(-c3cccc(NC(=O)c4ccc(N5CCCCC5)c([N+](=O)[O-])c4)c3)nn12
active: growth inhibition [4] 87%
inactive: growth inhibition [1] 20% | inhibition [2] 3% | inhibition [3] -3% | outcome [5] | outcome [6] | outcome [7] | outcome [8]

COc1ccc2nc(C)cc(Nc3ccc(Oc4ccc5ccccc5c4)c(Cl)c3)c2c1
inactive: inhibition [2] 40% | inhibition [3] 3% | outcome [5] | outcome [6] | outcome [7] | outcome [8]
active: growth inhibition [1] 99% | growth inhibition [4] 102%

CCC(C)CN1CCCN(c2ccc(NC(=O)c3cccs3)cc2)CC1 (centres undefined)
active: growth inhibition [1] 95% | growth inhibition [4] 91%
inactive: inhibition [2] 4% | inhibition [3] -2% | outcome [5] | outcome [6] | outcome [7] | outcome [8]

CCCN(CCC)C(=O)c1cc(C(=O)N[C@@H](Cc2ccccc2)[C@H](O)CNC(C)(C)c2cccc(C(F)(F)F)c2)cc(N2CCCCS2(=O)=O)c1
inactive: inhibition [2] 19% | inhibition [3] -4% | outcome [5] | outcome [6] | outcome [7] | outcome [8]
active: growth inhibition [1] 98% | growth inhibition [4] 99%

N#Cc1ccc(CNCCCCCCNCc2ccc(C#N)c3ccccc23)c2ccccc12
active: growth inhibition [1] 96% | inhibition [2] 51% | growth inhibition [4] 102%
inactive: inhibition [3] -3% | outcome [5] | outcome [6] | outcome [7] | outcome [8]

O=C(Nc1cccc(-c2ccc(-c3nc4ccccc4[nH]3)cc2)c1)c1cccnc1
inactive: growth inhibition [1] 1% | inhibition [2] 18% | inhibition [3] -5% | outcome [5] | outcome [6] | outcome [7] | outcome [8]
active: growth inhibition [4] 100%

Cc1cc(NN=Cc2ccccc2[N+](=O)[O-])c2cc(C(F)(F)F)ccc2n1
inactive: growth inhibition [1] 39% | inhibition [2] -5% | inhibition [3] 1% | outcome [5] | outcome [6] | outcome [7] | outcome [8]
active: growth inhibition [4] 97%

CC[C@H](C)CNC(=O)c1cncc(-c2ccc(CNCCCc3ccccc3)cc2)c1
active: growth inhibition [1] 99% | growth inhibition [4] 101%
inactive: inhibition [2] 19% | inhibition [3] -2% | outcome [5] | outcome [6] | outcome [7] | outcome [8]

O=C(NCC1CCC(CNCCCc2ccccc2)CC1)c1cc(Cl)cc(Cl)c1 (centres undefined)
active: inhibition [2] 58% | growth inhibition [4] 89%
inactive: growth inhibition [1] 13% | inhibition [3] -1% | outcome [5] | outcome [6] | outcome [7] | outcome [8]

Cc1cc(OCCCN2CCC(NS(=O)(=O)c3cccc(Br)c3)CC2)c2ccccc2n1
inactive: growth inhibition [1] 28% | inhibition [2] 28% | inhibition [3] -2% | outcome [5] | outcome [6] | outcome [7] | outcome [8]
active: growth inhibition [4] 95%

COc1cc(C(=O)NC2CCN(Cc3ccccc3)CC2)ccc1-c1nc2cc(Cl)c(Cl)cc2[nH]1
active: growth inhibition [1] 100% | growth inhibition [4] 103%
inactive: inhibition [2] 14% | inhibition [3] 4% | outcome [5] | outcome [6] | outcome [7] | outcome [8]

O=S(=O)(NC1CCN(c2ccnc3cc(Cl)ccc23)C1)c1cccs1 (centres undefined)
inactive: inhibition [2] 6% | inhibition [3] -4% | outcome [5] | outcome [6] | outcome [7] | outcome [8]
active: growth inhibition [1] 76% | growth inhibition [4] 102%

CN1CCN(c2ccnc3ccc(NC(=O)Cc4ccc5ccccc5c4)cc23)CC1
active: growth inhibition [1] 89% | growth inhibition [4] 100%
inactive: inhibition [2] 6% | inhibition [3] -2% | outcome [5] | outcome [6] | outcome [7] | outcome [8]

O=C(Nc1ccc(-c2ccc(-c3nc4ccccc4[nH]3)s2)cc1)Nc1ccsc1
inactive: inhibition [2] 25% | inhibition [3] 5% | outcome [5] | outcome [6] | outcome [7] | outcome [8]
active: growth inhibition [1] 54% | growth inhibition [4] 100%

C=CCc1cccc(OC)c1OCCCON1C(N)=NC(N)=NC1(C)C
active: growth inhibition [1] 95% | inhibition [2] 58% | growth inhibition [4] 94%
inactive: inhibition [3] -1% | outcome [5] | outcome [6] | outcome [7] | outcome [8]

CCOc1ccccc1CCNCC1CCN(CC2CCCCC2)CC1
inactive: inhibition [2] 35% | inhibition [3] -1% | outcome [5] | outcome [6] | outcome [7] | outcome [8]
active: growth inhibition [1] 59% | growth inhibition [4] 84%

Cc1[nH]cnc1CSCCNC(=NCCCCCCCCN=C(NC#N)NCCSCc1nc[nH]c1C)NC#N
active: growth inhibition [4] 81%
inactive: growth inhibition [1] 48% | inhibition [2] 1% | inhibition [3] 0% | outcome [5] | outcome [6] | outcome [7] | outcome [8]

CCN(CC)CCN(Cc1ccc(-c2ccc(C#N)cc2)cc1)C(=O)Cn1c(CCc2cccc(F)c2F)nc(=O)c2ccccc21
inactive: growth inhibition [1] 46% | inhibition [2] 31% | inhibition [3] -1% | outcome [5] | outcome [6] | outcome [7] | outcome [8]
active: growth inhibition [4] 100%

CCN(CC)CCCN1CCN(C(=O)c2cccc(-c3noc(C(F)(F)F)n3)c2)CC1
active: growth inhibition [1] 74% | growth inhibition [4] 91%
inactive: inhibition [2] -10% | inhibition [3] 7% | outcome [5] | outcome [6] | outcome [7] | outcome [8]

O=C(c1ccc(Cl)cc1)N1CCCC(C(=O)N(Cc2nnc(-c3ccccc3Cl)o2)C2CC2)C1 (centres undefined)
active: growth inhibition [1] 96% | growth inhibition [4] 95%
inactive: inhibition [2] 10% | inhibition [3] 0% | outcome [5] | outcome [6] | outcome [7] | outcome [8]

COc1ccccc1N1CCN(C(C(=O)NCc2ccc(C)cc2)c2ccc(C)cc2)CC1 (centres undefined)
active: growth inhibition [1] 79% | growth inhibition [4] 92%
inactive: inhibition [2] 12% | inhibition [3] 6% | outcome [5] | outcome [6] | outcome [7] | outcome [8]

C=C(F)c1sc(CNCCCNc2nc3ccccc3[nH]2)c(C)c1Br
inactive: growth inhibition [1] 23% | inhibition [2] 15% | inhibition [3] 3% | outcome [5] | outcome [6] | outcome [7] | outcome [8]
active: growth inhibition [4] 100%

c1ccc(CN2CCC(NCc3ccccc3-c3cccc(CNCc4ccc5c(c4)OCO5)c3)CC2)cc1
active: growth inhibition [1] 69% | growth inhibition [4] 102%
inactive: inhibition [2] 37% | inhibition [3] 4% | outcome [5] | outcome [6] | outcome [7] | outcome [8]

Fc1ccc(COc2ccc(Nc3ncnc4ccc(I)cc34)cc2Cl)cc1
inactive: growth inhibition [1] 30% | inhibition [2] 28% | inhibition [3] -5% | outcome [5] | outcome [6] | outcome [7] | outcome [8]
active: growth inhibition [4] 86%

O=C(Nc1cccc(-c2csc(-c3nc4ccccc4[nH]3)c2)c1)c1cc(=O)c2ccccc2[nH]1
active: growth inhibition [4] 98%
inactive: growth inhibition [1] 39% | inhibition [2] 41% | inhibition [3] -2% | outcome [5] | outcome [6] | outcome [7] | outcome [8]

Cc1cnc(C(=O)Nc2cccc(-c3ccc(-c4nc5ccc(C(F)(F)F)cc5[nH]4)s3)c2)cn1
inactive: growth inhibition [1] 14% | inhibition [2] 35% | inhibition [3] -7% | outcome [5] | outcome [6] | outcome [7] | outcome [8]
active: growth inhibition [4] 86%

CC(C)CNCc1ccc(-c2ccc(CN(CCCN3CCN(C)CC3)C(=O)/C=C/c3ccccc3)cc2)cc1
active: growth inhibition [1] 93% | inhibition [2] 57% | growth inhibition [4] 99%
inactive: inhibition [3] 3% | outcome [5] | outcome [6] | outcome [7] | outcome [8]

O=C(NC1CCN(Cc2ccccc2)CC1)c1ccc2c(=O)n(Cc3ccc(Cl)cc3)c(=S)[nH]c2c1
active: growth inhibition [1] 100% | growth inhibition [4] 101%
inactive: inhibition [2] 16% | inhibition [3] 5% | outcome [5] | outcome [6] | outcome [7] | outcome [8]

COc1ccc(CNc2ccnc(-n3cnc4cc(C)c(C)cc43)n2)cc1Cl
active: growth inhibition [1] 100% | growth inhibition [4] 100%
inactive: inhibition [2] 6% | inhibition [3] -8% | outcome [5] | outcome [6] | outcome [7] | outcome [8]

CN1CC[C@@H](Oc2cc(NC(=O)Nc3ccccc3Br)ccc2Cl)C1
active: growth inhibition [4] 100%
inactive: growth inhibition [1] 6% | inhibition [2] 26% | inhibition [3] 0% | outcome [5] | outcome [6] | outcome [7] | outcome [8]

CC(=O)c1cccc(Nc2nc3c(C#N)c(OCc4cc(Cl)cc(Cl)c4)ccc3[nH]2)c1
active: growth inhibition [4] 86%
inactive: growth inhibition [1] 45% | inhibition [2] 29% | inhibition [3] 0% | outcome [5] | outcome [6] | outcome [7] | outcome [8]

O=C(/C=C/c1ccc(Cl)c(Cl)c1)NCCCCCN1CCCC(CCCNC(=O)Nc2ccc(C(F)(F)F)cc2)C1 (centres undefined)
active: inhibition [2] 58% | growth inhibition [4] 101%
inactive: growth inhibition [1] 48% | inhibition [3] -4% | outcome [5] | outcome [6] | outcome [7] | outcome [8]

Cc1ccccc1C1CCN(C2CCC(NC(=O)/C=C/c3cccc(C(F)(F)F)c3)CC2)CC1 (centres undefined)
active: growth inhibition [1] 54% | inhibition [2] 96% | growth inhibition [4] 100%
inactive: inhibition [3] -4% | outcome [5] | outcome [6] | outcome [7] | outcome [8]

CCOCCCNc1sc(S(=O)(=O)c2ccccc2)nc1S(=O)(=O)c1ccc(C)cc1
active: growth inhibition [1] 87% | growth inhibition [4] 96%
inactive: inhibition [2] -8% | inhibition [3] 1% | outcome [5] | outcome [6] | outcome [7] | outcome [8]

O=C(NCCCCN1CCC(c2ccc([N+](=O)[O-])cc2)CC1)c1ccc(NC(=O)c2ccc(Cl)cc2)cc1
active: growth inhibition [1] 55% | growth inhibition [4] 100%
inactive: inhibition [2] 15% | inhibition [3] 2% | outcome [5] | outcome [6] | outcome [7] | outcome [8]

c1cc(CNCCc2ccncc2)cc(-c2ccc(-c3nc4ccccc4[nH]3)s2)c1
active: growth inhibition [1] 97% | growth inhibition [4] 101%
inactive: inhibition [2] 1% | inhibition [3] -3% | outcome [5] | outcome [6] | outcome [7] | outcome [8]

COc1ccc(CNC2Cc3ccccc3C2)cc1-c1ccc(S(=O)(=O)NCCN2CCCC2)cc1
inactive: inhibition [2] 40% | inhibition [3] -7% | outcome [5] | outcome [6] | outcome [7] | outcome [8]
active: growth inhibition [1] 61% | growth inhibition [4] 101%

CCNc1cc(C(=O)N[C@@H](Cc2ccccc2)[C@H](O)CNCc2cccc(OC)c2)c(OC)c(N2CCCCS2(=O)=O)c1
inactive: inhibition [2] 11% | inhibition [3] -8% | outcome [5] | outcome [6] | outcome [7] | outcome [8]
active: growth inhibition [1] 96% | growth inhibition [4] 97%
